High-throughput results from PubChem BioAssay.
Only a selection was taken, and hits are over-represented in it overall.
FXIa mix inh = blocks human factor XIa in pooled compound mixtures. P03951. purified FXIa, fluorogenic substrate. inhibition, % at 5 µM. actives 0.19% (n = 62,000). AID 680;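 further: each value is inhibition by a whole ten-compound pool holding the compound; 0% = enzyme with no mixture and 100% = wells lacking enzyme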
Candida biofilm = kills Candida albicans biofilms | actives 0.14% (n = 85,000) | AID 834 | C. albicans biofilm + clotrimazole, Alamar Blue | inhibition, % at 6 µM;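 active means inhibition above 20%; inactive means inhibition below 20%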;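 further: preformed 24 hr biofilms exposed to compound for 48 hr; 0% = biofilm without compound and 100% = blank killed by clotrimazole plus chlorhexidine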
FXIIa inh mix = inhibitors of human coagulation factor XIIa, pooled mixtures. inhibition, % at 5 µM. AID 684. P00748. purified FXIIa, fluorogenic substrate. actives 0.2% (n = 62,000);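 further: 0% = enzyme without compound and 100% = no enzyme blank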
HePTP inhibitor = inhibitors of human HePTP phosphatase | recombinant HePTP phosphatase activity, OD absorbance | inhibition, % at 20 µM | actives 0.64% (n = 110,000); in the data active means inhibition above about 50%;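 further: plate controls were vehicle for no effect and reference inhibitor for full effect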
TNAP act DEA = activates human TNAP at intermediate phosphate acceptor concentration | purified TNAP, CDP-star luminescence, 100 mM DEA, 30 min; hits give high values; scale: 0 levamisole-inhibited, 1 vehicle-only enzyme | activation factor at 20 µM | 64,000 tested, under 10 active;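 active means activation factor of at least 2 at 20 µM, relative to controls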
D1 mod = D1 dopamine receptor (human) allosteric modulation; P21728; HEK293 D1, CRE-luciferase, dopamine EC30 potentiation; actives deviate in either direction; B-score at 10 µM; actives 5.9% (n = 58,000);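 active means luminescence count or its row- and column-corrected plate score outside the 99.7% band of the plate's sample wells, on either side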
Target sequence (P21728 whole entry, looked up): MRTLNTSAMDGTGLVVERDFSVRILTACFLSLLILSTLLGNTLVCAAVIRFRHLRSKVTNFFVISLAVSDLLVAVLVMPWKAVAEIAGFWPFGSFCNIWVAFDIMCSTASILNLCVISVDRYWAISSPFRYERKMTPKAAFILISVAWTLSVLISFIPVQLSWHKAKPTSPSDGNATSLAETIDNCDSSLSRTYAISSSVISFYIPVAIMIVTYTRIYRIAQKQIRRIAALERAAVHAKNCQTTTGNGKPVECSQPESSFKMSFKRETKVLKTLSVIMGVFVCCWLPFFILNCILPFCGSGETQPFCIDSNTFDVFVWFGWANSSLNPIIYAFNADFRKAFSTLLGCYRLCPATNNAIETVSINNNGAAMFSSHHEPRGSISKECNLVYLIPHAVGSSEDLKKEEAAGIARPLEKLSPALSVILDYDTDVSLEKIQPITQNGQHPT
D1 PAM confirm = D1 receptor (human) allosteric modulation, confirmed. AID 642. shares compounds with D1 mod. HEK293 D1 CRE-luciferase, dopamine EC30 potentiation; hits give high values. luminescence at 10 µM. actives 88% (n = 2,200);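 active means luminescence in either of two replicates above the same-plate mean plus 3 SD of the low-dose dopamine control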
D1 no dopamine = secondary test of D1 modulators: activity without dopamine; shares compounds with D1 mod; AID 646; HEK293 D1 CRE-luciferase, luminescence, no dopamine; hits give high values; actives 0.8% (n = 1,900); luminescence at 10 µM; in the data active means luminescence above about 3900
Isoprot counter = isoproterenol response counter-screen activity for D1 modulators | AID 647 | actives 63% (n = 2,200) | luminescence at 10 µM | shares compounds with D1 mod | HEK293 D1 CRE-luciferase, isoproterenol EC30 counter-screen; hits give high values;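 active means luminescence in either replicate above plate mean of wells with a partly effective reference agonist dose plus 3 SD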;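 further: isoproterenol raises cAMP through native beta-adrenoceptor Gs so signal bypasses D1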
Active calls of the source: *; nt = no result shown. Unless noted, no stated cut-off is given here; in the data, active means inhibition above about 20% (passing the limit was not always enough); inactive means the rest.

SMILES	FXIa mix inh	Candida biofilm	FXIIa inh mix	HePTP inhibitor	TNAP act DEA	D1 mod	D1 PAM confirm	D1 no dopamine	Isoprot counter
Cc1cc(Br)c2c(c1)=C(c1sc(N3CCCCCC3)nc1O)C(=O)N=2	5.7	-6.1	0.3	9.9	0.9	5.98*	18480*	1764	2760
CCOC(=O)c1ccc(NC(=O)CN(c2ccc(OCC)cc2)S(=O)(=O)c2ccc(Br)cc2)cc1	nt	nt	nt	2.0	nt	nt	nt	nt	nt
COc1ccccc1-c1nnc2sc(-c3cnccn3)nn12	-1.1	7.0	13.2	10.0	1	-0.667	nt	nt	nt
Cc1cc(=O)oc2c1ccc1oc(/C(=N/O)c3ccccc3)c(C)c12	-2.8	1.6	-2.4	-1.6	0.8	5.19*	7656*	1496	3600*
O=S1(=O)N=C(N2CCc3ccccc3C2)c2ccccc21	-5.5	nt	5.8	-1.7	0.8	2.4*	6388*	1564	2628
CCCCNC(=O)c1ccc2nc(-c3ccco3)c(-c3ccco3)nc2c1	5.6	nt	-0.5	7.4	0	3.85*	8120*	1444	2788
CCOc1ccc(-c2noc(COC)n2)cc1OC	8.4	4.4	10.5	9.3	0.9	3.39*	8824*	1732	3640
Cc1ccc(-c2nn(C)c(=O)c3ccccc23)cc1S(=O)(=O)N1CCCC1	9.3	nt	14.6	14.5	0.9	0.477	nt	nt	nt
COc1ccc(NC(=O)C2CC(=O)N(CCc3ccccc3)C(=Nc3ccccc3)S2)cc1 (stereo unspecified)	nt	nt	nt	4.2	nt	nt	nt	nt	nt
Cc1cc(-c2nc3ccccc3o2)c2ccccc2n1	-5.0	4.7	-4.2	5.3	0.9	14.6*	14660*	nt	3288*
Cc1onc(-c2ccccc2)c1C(=O)Nc1ccncc1	-2.0	6.5	6.0	4.8	1	0.167	nt	nt	nt
O=C1N=c2ccccc2=C1c1s/c(=N\Nc2ccccc2)n(-c2ccccc2)c1O	nt	nt	nt	6.0	nt	nt	nt	nt	nt
COC(=O)/C(=C1/Oc2cc3c(cc2S1)OCO3)C(F)(F)F	5.7	-0.3	4.4	-7.2	1	3.37*	11868*	1480	2652
CCOC(=O)C1CCN(S(=O)(=O)c2ccc3c4c(cccc24)C(=O)N3)CC1	-24.9	0.2	-0.7	4.3	1	1.3	nt	nt	nt
CCSc1nc2ccccc2n1CC(N)=O	9.7	8.4	3.1	-6.8	0.9	0.319	nt	nt	nt
CC1=NN(c2ccc(S(N)(=O)=O)cc2)C(=O)/C1=C\c1cccs1	nt	nt	nt	-8.4	nt	nt	nt	nt	nt
COc1ccc(C2=Nn3c(nnc3-c3ccncc3)SC2)cc1	nt	7.0	nt	nt	nt	nt	nt	nt	nt
O=[N+]([O-])c1cc(Br)c(O)c(/C=N/Nc2nc3ccccc3[nH]2)c1	nt	nt	nt	12.6	nt	nt	nt	nt	nt
C=CCSc1nc(N)c(C#N)c(-c2ccc(C)cc2)c1C#N	1.7	nt	-4.9	-1.6	0.9	3.15*	4628	1776	2744
COc1ccc(CN2CCN(C(=O)c3ccco3)CC2)cc1	6.4	6.6	4.6	2.0	0.9	4.08*	5504	1488	2464
c1ccc2c(c1)ccc1nnc(-c3ccc4c(c3)OCO4)n12	3.5	5.6	-1.6	8.0	0.9	21.9*	24948*	1952	7028*
CSc1ccccc1NC(=O)c1c(C)noc1C	1.6	6.8	4.4	9.9	0.9	-0.591	nt	nt	nt
O=C(CSc1nc2ccccc2[nH]1)Nc1cc(C(F)(F)F)ccc1N1CCOCC1	-4.6	0.1	0.2	3.1	0.8	4.04*	7804*	nt	2428
CC(C)OC(=O)CSc1nnc(-c2cnccn2)n1-c1ccccc1	0.0	9.8	19.2	1.1	0.9	5.08*	7372*	1596	2732
COc1cc(NC(=O)c2cc3nc(-c4cccs4)cc(C(F)(F)F)n3n2)cc([N+](=O)[O-])c1	nt	nt	nt	6.5	nt	nt	nt	nt	nt
SMILES	FXIa mix inh	Candida biofilm	FXIIa inh mix	HePTP inhibitor	TNAP act DEA	D1 mod	D1 PAM confirm	D1 no dopamine	Isoprot counter
CC(=O)Nc1ccc(NS(=O)(=O)c2ccc(NC(C)=O)cc2)cc1	nt	nt	nt	6.9	nt	nt	nt	nt	nt
CC(=O)Nc1cc(C(=O)N2CCOCC2)ccc1S(=O)(=O)c1ccc(C)cc1	-0.4	-1.8	11.8	-10.9	1	5.62*	5968	1596	2344
O=C(O)CCN1C(=O)/C(=C/c2cn(-c3ccccc3)nc2-c2cccc([N+](=O)[O-])c2)SC1=S	nt	nt	nt	5.7	nt	nt	nt	nt	nt
CCn1c2ccccc2c2nc3cc(S(=O)(=O)N4CCOCC4)ccc3nc21	-1.9	2.7	-1.6	4.5	0.9	6.46*	15708*	1656	4156*
COc1ccc(-c2cnc(N)nc2-c2ccc(OC)cc2O)cc1	6.9	2.4	3.5	-2.8	0.9	14*	16148*	nt	2836*
CCC(=O)Nc1cc2c(cc1C(=O)CC)OCCO2	10.5	nt	7.7	10.2	0.9	13.6*	12916*	1684	4012*
CCOCCOC(=O)C1=C(C)Nc2ccc(C)cc2S1	-3.5	7.7	3.5	1.7	0.9	3.89*	7892*	1460	2832
CCNc1sc(C(=O)c2cccs2)c(N)c1C#N	4.4	1.6	-2.2	6.5	0.9	18*	22348*	1796	3968*
O=C1Nc2ccc(S(=O)(=O)N3CCCC3)c3ccc(S(=O)(=O)N4CCCC4)c1c23	5.5	-0.2	10.8	-1.0	0.9	5.16*	12808*	nt	2900*
CC(=O)C(C(=O)c1ccccc1)C1(O)C(=O)Nc2ccccc21 (stereo unspecified)	nt	nt	nt	-7.2	nt	nt	nt	nt	nt
CCCN1Cc2cccc(C(=O)NC3CCCC3)c2C1=O	7.6	2.2	0.6	11.5	0.8	12.2*	16648*	1612	4220*
CSc1ccccc1NC(=O)c1onc(C)c1Cl	5.1	5.8	-21.5	1.0	0.9	1.58*	7308*	1580	2948
O=C(Nc1sc2c(c1C(=O)NCc1cccnc1)CCCC2)c1ccco1	9.1	-5.9	-5.9	18.7	0.8	11.8*	17940*	1360	3988*
CC(C)(C)c1ccc(C(=O)N/N=C/c2ccc(O)cc2)cc1	nt	nt	nt	-6.1	nt	nt	nt	nt	nt
CC(C)Cc1nc(N2CCN(C(=O)c3ccco3)CC2)c(C#N)c2c1CCC2	2.7	4.3	8.2	4.2	0.9	7.53*	12548*	1660	3420*
COc1ccc(/C=C/C(=O)NC(=S)Nc2ccccc2Cl)cc1OC	nt	nt	nt	8.8	nt	nt	nt	nt	nt
CCCCN1C(=O)/C(=C/C=C/c2ccccc2)SC1=S	nt	nt	nt	4.8	nt	nt	nt	nt	nt
COC(=O)c1ccsc1NC(=O)C1=COCCO1	-3.2	10.6	1.2	5.3	0.9	9.06*	17084*	1496	3244*
O=C1c2ccccc2-c2c(NC3CCCCC3)c(=O)[nH]c3cccc1c23	nt	nt	nt	8.7	nt	nt	nt	nt	nt
Fc1ccc(-c2csc3nnc(SCc4cccnc4)n23)cc1	8.4	8.2	-15.6	13.5	0.9	17.3*	26500*	1540	7444*
